# Experiments:
# Test in all cases: PBM binding z-score (relative to random genomic background probes); higher = stronger binding; sequences stand for … in GC…GCGATTGACAGCGTAGAATGAAGG
# [1] = system: RARb homodimer (NR concentration 270 nM)
# Procedure, shortened: (§1)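 Regression normalization was applied to scanned fluorescence from custom Agilent 4×180K protein-binding microarrays. Before scanning, arrays were incubated 1 h with ligand-free nuclear receptor dimers, and binding was detected with antibodies against each partner (one per run). Binding z-scores use the random background probes as reference.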
# [2] = system: RARg:RXRa (NR concentration 270 nM, RXRa partner concentration 90 nM)
# Procedure, shortened: as §1
# [3] = system: RARg homodimer (NR concentration 270 nM)
# Procedure, shortened: as §1
# [4] = system: RXRa DBDmut IVT, anti-RXR (DBD mutation: RXRa K156A/R161A, NR concentration 90 nM)
# Procedure, shortened: as §1
# [5] = system: RXRa homodimer (NR concentration 180 nM)
# Procedure, shortened: as §1
# [6] = system: THRa:RXRa (NR concentration 90 nM, RXRa partner concentration 90 nM)
# Procedure, shortened: as §1
# [7] = system: THRa homodimer (NR concentration 90 nM)
# Procedure, shortened: as §1
# [8] = system: VDR homodimer (NR concentration 270 nM)
# Procedure, shortened: as §1
Sequence,PBM binding z-score [1],PBM binding z-score [2],PBM binding z-score [3],PBM binding z-score [4],PBM binding z-score [5],PBM binding z-score [6],PBM binding z-score [7],PBM binding z-score [8]
TCTTGTAGATCAACAGGAGGTTCAGAAAGATCGA,-0.296,0.00148,-0.0996,0.388,0.331,0.0407,-1,0.524
GCATATAGGTAATGCAAGGTGAAAGTCCGATTGT,0.843,0.513,0.479,0.239,0.519,4.1,0.825,-0.0965
GGAACGAGGGGAAAGTTGATAGCATCTGTCGACG,0.0344,0.0991,0.188,0.287,0.258,0.0347,-0.259,-0.402
CAAACTAGGTCAAGATGTCAAAGTCCGCTTCCCG,3.53,4.72,5.27,1.76,3.43,2.86,1.04,0.881
GTACCAAGGTGAATAGGTCGTGGATGAGTAGGCG,2.29,3.12,1.51,-0.652,2.44,1.91,0.648,-0.0897
GCTTGTAGCTCAAGGTTAAGAAAGACTAAGCTAA,-0.0742,0.0545,-0.162,-0.204,0.541,0.986,-0.586,-0.603
CCAGACAGGTGAAAAGGTAACTCAGCCTCGATTA,1.49,1.96,0.973,0.272,1.52,0.971,0.514,-0.0428
TCTTGTAGATCAATAGTGGTTAAGAAAGTGCGCT,-0.161,-0.0273,-0.193,0.933,0.198,0.0334,-0.033,0.464
CTCGAAAGGTCGGTAGAGGTGAGTATACGGATAA,2.52,2.89,2.98,0.197,2.49,4.38,-0.139,0.0872
CAAAGTAGGTCACAGAGGTCAAAGTCCGTGCGTA,5.68,7.42,8.01,3.36,8.08,4.51,2.42,6.6
CGTCCAAGGTCAATGCTAGGTCAGTGAGAGCATT,5.01,7.45,6.65,3.53,5.06,4.37,2.87,3.36
TCTTGTAGATCAACAGGAGGTAAAGAAAGATCGA,-0.473,0.0301,-0.00391,0.122,0.423,0.237,-0.482,-0.385
ATATGTAGGGTATCGGGTCATTCAGTTTGCGCAT,2.99,2.43,1.97,1.43,2.76,3.07,2.69,3.81
ATCTCTAGGTAAGGTTCAGTGAAAGATCGATAGA,0.959,0.973,1.03,1.35,0.69,0.888,0.39,2.32
ACAGACAGGTTAGTGAAGGTAACTCAGCTGGACG,0.435,0.363,0.773,-0.188,0.511,2.2,-0.138,-0.0977
ACTAGCAGGCCAAGGCTCACTCAAGATTAGTCCG,-0.234,-0.222,0.0156,-0.206,-0.0748,-0.43,-0.144,-0.802
GTACCAAGGTGAATAGGGCGTTGATGAGTAGGCG,1.21,1.13,0.952,-0.247,0.599,1.36,0.767,0.221
CCAACGAGGGCATGAGTTGATAGCAAATGCCGAT,0.406,0.887,1.35,2.04,0.929,1.01,-0.114,1.2
ATCTCTAGGTAAAAGTTCAGTCAATCCCGAGGAT,2.54,2.1,2.2,1.12,1.7,1.53,0.584,2.36
CCTCGGAGGACAGAAGGTCAGAGCCGTCCGCTTT,3.64,3.4,3.1,0.361,2,2.33,0.0553,-0.0393
TCGAGTAGGTTAGTCTGGGCATTCAGCCAACATA,-0.367,-0.389,-0.417,-0.133,-0.273,0.0539,-0.454,-0.466
ACTATTAGTTGAGACGAGGGCACCCGATAGGTTG,1.01,0.598,1.02,0.586,0.681,2.57,0.574,0.89
TTTCCAAGGTGAGCTGAGGTCGTTGATCCAACTC,1.73,1.51,1.2,0.414,1.59,4.61,2.71,2.61
ACAGTCAGGTGATGAAGGTAACTCAGGCTATCAT,0.23,0.23,0.365,-0.243,0.405,1.19,0.0421,-0.453
GCTAGTTGGTCAGTAAAAGGTCACATACCGGTCG,5.15,5.2,4.75,0.819,4.95,3.52,1.86,1.74
CTACCAAGGTGAACAAGGTCTTTGATTACTATTC,1.24,0.878,0.946,0.886,0.789,2.52,1.42,0.414
GATACAGGGTCAGCTAGAGGACAGAGTATGGAAA,3.71,6.86,4.97,1.16,4.03,3.79,1.05,0.873
CCTCGGGGGACAGAAGGTCAGAGCTGTCCGCTTT,3.57,4.6,4.23,0.388,2.83,3.31,0.175,0.0933

# — the supplement of paper PMC6555819
